Assay results taken from PubChem BioAssay (EPA / NIEHS).
Several values for one entry are separate records, joined by “and”; a condition that tells them apart may be missing. Equal entries are not always repeated. Where a structure was tested more than once in an assay, its records may differ in their call. Activity calls are given as the source filed them. How the source made its calls: active means hit-call score of the fitted dose curve at least 0.9, where 1 is the maximum; inactive means score below 0.9.

Columns and labels:
Conditions in all cases: mRNA level, 48 h; actives raise or lower the signal
CYP2C8 (gene 1558) = test: LTEA_HepaRG_CYP2C8: Life Technologies and Expression Analysis (LTEA) Assay for CYP2C8 using HepaRG (AID 2283483)
How it was run: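 HepaRG (human liver line), 48 h chemical exposure, 8-pt half-log series from 100 uM, 0.5% DMSO vehicle. Readout: CYP2C8 transcript by qRT-PCR, housekeeping-normalized. Bidirectional fit vs DMSO baseline.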

CYP2C9 (gene 1559) = test: LTEA_HepaRG_CYP2C9: Life Technologies and Expression Analysis (LTEA) Assay for CYP2C9 using HepaRG (AID 2283484)
How it was run: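 HepaRG, 48 h dosing, 8-pt half-log series, top 100 uM, 0.5% DMSO vehicle. Read-out: CYP2C9 transcript by TaqMan qRT-PCR, housekeeping-normalized (ACTB/GAPDH/POLR2A). Gain or loss fitted vs DMSO baseline.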

CYP4A11 (gene 1579) = test: LTEA_HepaRG_CYP4A11: Life Technologies and Expression Analysis (LTEA) Assay for CYP4A11 using HepaRG (AID 2283486)
How it was run: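 Readout is CYP4A11 mRNA induction or suppression (qRT-PCR, ACTB/GAPDH/POLR2A normalization) in human HepaRG cells after 48 h chemical treatment, concentrations to 100 uM in 0.5% DMSO, fitted bidirectionally against vehicle.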

[1] = read-out: Cytochrome P450 3A4 (Homo sapiens) (UniProt P08684); test: LTEA_HepaRG_CYP3A4: Life Technologies and Expression Analysis (LTEA) Assay for CYP3A4 using HepaRG (AID 2283487)
How it was run: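 Differentiated HepaRG cells, plated 48 h, then dosed 48 h in serum-free induction medium with 0.5% DMSO, 8 half-log concentrations up to 100 uM, duplicate. CYP3A4 mRNA by qRT-PCR, normalized to ACTB/GAPDH/POLR2A; bidirectional fit versus DMSO.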

[2] = read-out: DNA damage-inducible transcript 3 (DDIT3), DDIT3 (gene 1649); test: LTEA_HepaRG_DDIT3: Life Technologies and Expression Analysis (LTEA) Assay for DNA damage-inducible transcript 3 (DDIT3) using HepaRG (AID 2283488)
How it was run: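 Eight-point concentration-response (100 uM highest, half-log dilutions) in HepaRG, 48 h, duplicate wells. Endpoint: qRT-PCR mRNA, normalized (ACTB, GAPDH, POLR2A), bidirectional fitting with DMSO as baseline.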

[3] = read-out: Pro-epidermal growth factor (Homo sapiens) (UniProt P01133); test: LTEA_HepaRG_EGF: Life Technologies and Expression Analysis (LTEA) Assay for Epidermal growth factor (EGF) using HepaRG (AID 2283489)
How it was run: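 EGF expression changes in human HepaRG cells are scored by bidirectional fitting relative to 0.5% DMSO controls. Chemicals are tested at eight half-log concentrations up to 100 uM for 48 h in serum-free induction medium.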

[4] = read-out: Early growth response protein 1 (EGR1) transcription factor, EGR1 (gene 1958); test: LTEA_HepaRG_EGR1: Life Technologies and Expression Analysis (LTEA) Assay for Early growth response protein 1 (EGR1) transcription factor using HepaRG (AID 2283490)
How it was run: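 HepaRG, 48 h exposure, 8-pt half-log series from 100 uM, 0.5% DMSO vehicle; EGR1 transcript by TaqMan qRT-PCR (Fluidigm array), housekeeping-normalized; bidirectional fit relative to DMSO baseline.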

[5] = read-out: Ezrin (EZR), EZR (gene 7430); test: LTEA_HepaRG_EZR: Life Technologies and Expression Analysis (LTEA) Assay for Ezrin (EZR) using HepaRG (AID 2283491)
How it was run: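 EZR transcript levels came from Fluidigm qRT-PCR and were normalized to three housekeeping genes after 48 h chemical exposure of HepaRG cells. Dosing used an 8-point half-log series with a 100 uM top concentration in 0.5% DMSO, tested in duplicate; both directions were fitted versus vehicle.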

[6] = read-out: Cytochrome P450 3A7 (Homo sapiens) (UniProt P24462); test: LTEA_HepaRG_CYP3A7: Life Technologies and Expression Analysis (LTEA) Assay for CYP3A7 using HepaRG (AID 2283492)
How it was run: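 Cells were thawed, plated, cultured 48 h, then treated for a further 48 h with chemicals (eight-point half-log series from 100 uM, 0.5% DMSO). RNA was isolated and CYP3A7 expression quantified by qRT-PCR normalised to ACTB, GAPDH and POLR2A.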

[7] = read-out: Fatty Acid-Binding Protein 1 (FABP1), FABP1 (gene 2168); test: LTEA_HepaRG_FABP1: Life Technologies and Expression Analysis (LTEA) Assay for Fatty Acid-Binding Protein 1 (FABP1) using HepaRG (AID 2283494)
How it was run: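 qRT-PCR readout of FABP1 transcript (normalized to three housekeeping genes) after 48 h chemical exposure of HepaRG cells; eight concentrations, half-log steps, max 100 uM, 0.5% DMSO vehicle; gain or loss fitted relative to DMSO baseline.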

[8] = read-out: Cytochrome P450 4A22 (Homo sapiens) (UniProt Q5TCH4); test: LTEA_HepaRG_CYP4A22: Life Technologies and Expression Analysis (LTEA) Assay for Cytochrome P450 4A22 (CYP4A22) using HepaRG (AID 2283495)
How it was run: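 Cryopreserved HepaRG cells, plated and cultured 48 h, then switched to serum-free induction medium and treated 48 h (duplicates, up to 100 uM, half-log steps, 0.5% DMSO). Expression change of CYP4A22 was fitted bidirectionally against vehicle.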

[9] = read-out: Cytochrome P450 7A1 (Homo sapiens) (UniProt P22680); test: LTEA_HepaRG_CYP7A1: Life Technologies and Expression Analysis (LTEA) Assay for Cytochrome P450 7A1 (CYP7A1) using HepaRG (AID 2283496)
How it was run: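 Using 0.5% DMSO as vehicle and baseline, chemicals were tested in duplicate over an 8-point range from 100 uM on HepaRG cells for 48 h; qRT-PCR signals were normalised to ACTB, GAPDH and POLR2A.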

[10] = read-out: Glutathione S-Transferase (GSTA2), GSTA2 (gene 2939); test: LTEA_HepaRG_GSTA2: Life Technologies and Expression Analysis (LTEA) Assay for Glutathione S-Transferase (GSTA2) using HepaRG (AID 2283497)
How it was run: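 qRT-PCR readout of GSTA2 transcript, normalized to three housekeeping genes, fitted bidirectionally against 0.5% DMSO baseline. Differentiated HepaRG cells received compound for 48 h at 8 concentrations (top 100 uM, half-log steps).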

[11] = read-out: Glutamate-cysteine ligase catalytic (GCLC), GCLC (gene 2729); test: LTEA_HepaRG_GCLC: Life Technologies and Expression Analysis (LTEA) Assay for Glutamate-cysteine ligase catalytic (GCLC) using HepaRG (AID 2283498)
How it was run: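 HepaRG, 48 h exposure, 8-pt half-log series from 100 uM, 0.5% DMSO vehicle; TaqMan qRT-PCR for GCLC mRNA, housekeeping-normalized; bidirectional curve fit vs DMSO baseline.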

[12] = read-out: growth arrest and DNA damage 45 (GADD45G), GADD45G (gene 10912); test: LTEA_HepaRG_GADD45G: Life Technologies and Expression Analysis (LTEA) Assay for growth arrest and DNA damage 45 (GADD45G) using HepaRG (AID 2283499)
How it was run: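 Human hepatic HepaRG line treated 48 h with chemicals (eight concentrations, half-log steps from 100 uM); transcript induction or repression of GADD45G scored by qRT-PCR versus DMSO vehicle.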

[13] = read-out: Glutamate-cysteine ligase regulatory (GCLM), GCLM (gene 2730); test: LTEA_HepaRG_GCLM: Life Technologies and Expression Analysis (LTEA) Assay for Glutamate-cysteine ligase regulatory (GCLM) using HepaRG (AID 2283500)
How it was run: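 In this multiplexed HepaRG gene-expression assay, GCLM mRNA change after 48 h treatment (8 concentrations, max 100 uM) was scored against DMSO by bidirectional curve fitting.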

[14] = read-out: Glutathione S-transferase M3 (GSTM3), GSTM3 (gene 2947); test: LTEA_HepaRG_GSTM3: Life Technologies and Expression Analysis (LTEA) Assay for Glutathione S-transferase M3 (GSTM3) using HepaRG (AID 2283501)
How it was run: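 Changes in GSTM3 expression, an oxidative-stress marker, were scored by bidirectional curve fitting against 0.5% DMSO vehicle. Human HepaRG cultures received chemicals for 48 h in duplicate, highest concentration 100 uM with half-log dilutions.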

[15] = read-out: Heat shock 70 kDa protein 1 (HSPA1A), gene 3303; test: LTEA_HepaRG_HSPA1A: Life Technologies and Expression Analysis (LTEA) Assay for Heat shock 70 kDa protein 1 (HSPA1A) using HepaRG (AID 2283502)
How it was run: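 An oxidative-stress marker readout: HepaRG cells treated 48 h in duplicate with an eight-point series (highest 100 uM) had HSPA1A mRNA quantified by TaqMan qRT-PCR. Activity was fitted in both directions using 0.5% DMSO as baseline.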

CYP3A5 (gene 1577) = test: LTEA_HepaRG_CYP3A5: Life Technologies and Expression Analysis (LTEA) Assay for CYP3A5 using HepaRG (AID 2283493)
How it was run: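 Readout was CYP3A5 mRNA by qRT-PCR. HepaRG cultures were exposed for 48 h in serum-free induction medium to chemicals at up to 100 uM, and responses were fitted in both directions relative to DMSO vehicle.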

Measured: AC50

Cytochrome P450 3A7 (Homo sapiens), sequence (P24462 whole entry, looked up): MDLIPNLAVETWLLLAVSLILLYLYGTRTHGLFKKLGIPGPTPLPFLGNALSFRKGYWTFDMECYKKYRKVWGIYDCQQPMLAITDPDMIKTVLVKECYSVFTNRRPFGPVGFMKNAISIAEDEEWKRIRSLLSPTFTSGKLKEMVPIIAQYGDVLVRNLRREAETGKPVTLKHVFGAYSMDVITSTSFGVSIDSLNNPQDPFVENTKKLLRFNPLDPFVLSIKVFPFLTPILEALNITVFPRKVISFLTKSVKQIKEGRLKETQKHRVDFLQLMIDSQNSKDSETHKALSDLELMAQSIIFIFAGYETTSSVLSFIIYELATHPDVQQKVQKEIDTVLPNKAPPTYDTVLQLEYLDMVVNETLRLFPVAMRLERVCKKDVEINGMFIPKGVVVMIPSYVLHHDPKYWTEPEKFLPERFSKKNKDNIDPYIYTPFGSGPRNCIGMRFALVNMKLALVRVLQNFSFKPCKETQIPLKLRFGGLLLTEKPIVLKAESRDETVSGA
Cytochrome P450 3A4 (Homo sapiens), sequence (P08684 whole entry, looked up): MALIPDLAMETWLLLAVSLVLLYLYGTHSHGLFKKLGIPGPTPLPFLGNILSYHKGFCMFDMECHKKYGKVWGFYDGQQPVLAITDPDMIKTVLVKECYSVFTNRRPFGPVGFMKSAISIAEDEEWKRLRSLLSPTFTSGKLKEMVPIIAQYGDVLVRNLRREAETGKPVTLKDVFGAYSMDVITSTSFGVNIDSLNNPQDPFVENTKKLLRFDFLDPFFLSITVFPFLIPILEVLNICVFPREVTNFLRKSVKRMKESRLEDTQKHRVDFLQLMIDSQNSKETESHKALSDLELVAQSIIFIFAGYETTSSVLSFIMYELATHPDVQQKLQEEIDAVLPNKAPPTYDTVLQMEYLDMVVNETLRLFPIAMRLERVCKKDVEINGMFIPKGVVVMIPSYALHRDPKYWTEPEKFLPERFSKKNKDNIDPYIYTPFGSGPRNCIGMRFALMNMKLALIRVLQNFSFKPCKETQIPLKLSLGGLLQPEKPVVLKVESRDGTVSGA

Oc1ccccc1-c1ccccc1
inactive: CYP2C8 (gene 1558) | CYP2C9 (gene 1559) | CYP4A11 (gene 1579) | [1] | [2] | [3] | [4] | [5] | [6] | [7] | [8] | [9] | [10] | [11] | [12] | [13] | [14] | [15]

CO/C=C(/C(=O)OC)c1ccccc1Oc1cc(Oc2ccccc2C#N)ncn1
active: CYP2C8 (gene 1558) 79.9 µM and 79.2 µM and 78.1 µM | CYP2C9 (gene 1559) 79.1 µM and 79 µM and 93.4 µM | CYP4A11 (gene 1579) 66.4 µM and 68.3 µM and 40.2 µM | [2] 77.9 µM and 94.2 µM and 77.2 µM | [4] 13 µM and 13.3 µM | CYP3A5 (gene 1577) 62.6 µM and 35.6 µM | [7] 82.4 µM and 75.6 µM and 73.2 µM | [8] 76.3 µM and 66.9 µM and 65.6 µM | [9] 93.4 µM and 94.1 µM and 87.4 µM | [10] 81.5 µM and 81 µM and 78.7 µM | [12] 78 µM and 80.2 µM and 73.5 µM | [13] 75.6 µM and 63.3 µM and 71.8 µM | [14] 83.1 µM | [15] 83.4 µM
inactive: [3] | [4] | [5] | [6] | CYP3A5 (gene 1577) | [11] | [14] | [15]

COc1cnc(OC)n2nc(NS(=O)(=O)c3c(OCC(F)F)cccc3C(F)(F)F)nc12
active: CYP4A11 (gene 1579) 11.5 µM | [1] 8.2 µM | [8] 9.46 µM | [9] 26.2 µM | [15] 50 µM
inactive: CYP2C8 (gene 1558) | CYP2C9 (gene 1559) | [2] | [4] | [5] | [6] | CYP3A5 (gene 1577) | [7] | [10] | [11] | [12] | [13] | [14]

CCCCNC(=O)n1c(NC(=O)OC)nc2ccccc21
inactive: CYP2C8 (gene 1558) | CYP2C9 (gene 1559) | CYP4A11 (gene 1579) | [1] | [2] | [3] | [4] | [5] | [6] | CYP3A5 (gene 1577) | [7] | [8] | [9] | [10] | [11] | [12] | [13] | [14] | [15]

C#CCOS(=O)OC1CCCCC1Oc1ccc(C(C)(C)C)cc1 (stereo not given)
active: CYP2C8 (gene 1558) 29.9 µM | CYP2C9 (gene 1559) 25.6 µM | CYP4A11 (gene 1579) 25.9 µM | [1] 28.8 µM | [2] 15.2 µM | [6] 29.5 µM | CYP3A5 (gene 1577) 30.1 µM | [7] 18.7 µM | [9] 26.6 µM | [10] 27.7 µM | [11] 28.2 µM | [12] 12.7 µM | [13] 9.92 µM | [14] 29.7 µM | [15] 27.2 µM
inactive: [4] | [5] | [8]
